Source: PubChem BioAssay AID618 (Sanford-Burnham Center for Chemical Genomics, 2007)
Among all 87,000 compounds or so, about 540 (0.62%) were called active. No rule for the calls is given here. The sample as a whole holds a higher share of actives than the screen did. Measured potencies and affinities stand elsewhere.

experiment: MT1-MMP gene expression reporter suppression – cell-based, luciferase reporter, luminescence (AID 618); conditions: MT1-MMP promoter luciferase reporter cells;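 also: actives suppress MT1-MMP promoter-driven transcription so potencies describe inhibitors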

outcome, active:
O=C(O)c1cccc(COc2ccccc2Cl)c1
COc1ccccc1N1CCN(C(=O)C2c3ccccc3Oc3ccccc32)CC1
Nc1nonc1C(=O)NCCNCc1cc(Br)ccc1OCc1ccccc1F
CN(C)c1ccc(/C=c2\sc3n(c2=O)CCCN=3)cc1
O=C1CC(c2ccc3c(c2)OCO3)Sc2nc3ccccc3n21 (stereo unspecified)
CCN1/C(=C/c2ccc3ccccc3[n+]2CC)C=Cc2ccccc21

outcome, inactive:
COc1ccc(-n2c(Cc3cc(=O)[nH]c(=O)[nH]3)nnc2SCC(=O)N2CCCC2)cc1
Cc1cc2nc(-c3cccc(NC(=O)c4ccc(Br)o4)c3C)oc2cc1C
CCOc1ccc(NC(=O)CSc2nnc(Cn3c(=O)sc4ccccc43)n2C)cc1
CCOc1ccc(C(=O)N2CCCC2)cc1OC
CCN(CC)S(=O)(=O)c1cccc(-c2nc3n(n2)Cc2ccccc2-3)c1
COc1ccc(C(=O)Nn2c(SCC(=O)NC3CCCC3)nc3ccccc3c2=O)cc1
Cc1cccc(NC(=O)CSCc2c(C)noc2C)c1C
O=C(Nc1nnc(C(F)(F)F)s1)C1COc2ccccc2O1 (stereo unspecified)
Cc1ccsc1C(=O)N1CC(=O)Nc2ccccc21
COc1ccc(-c2cc(C(F)(F)F)n3nc(C(=O)N4CCCCC4)cc3n2)cc1OC
O=c1c2ccccc2nc2n1CCCCC2
CCOC(=O)c1c(NC(=O)Cc2cccs2)sc2c1CCCC2
O=C(Cn1cnc2ccccc2c1=O)OCC(=O)c1ccc2c(c1)OCCO2
Cn1c(-n2c(-c3ccco3)nc3ccccc3c2=O)nc2ccccc21
O=C(CCCOc1ccccc1)N1CCN(c2ccccc2)CC1
O=C(CC(=O)Nc1ccccn1)Nc1ccccn1
O=C(Oc1ccc(Br)cc1)c1cncc(Br)c1
Cc1ccc(-c2nnn(CCC(=O)NC(C)(C)C)n2)cc1
Cc1cccc(CS(=O)(=O)Cc2ccc(C(=O)O)o2)c1
Clc1ccccc1CSc1nnc(Cn2cnc3ccccc32)n1-c1ccccc1
Cc1nc2ncnn2c(C)c1CCC(=O)Oc1ccccc1
Cc1cc(NC(=O)c2cc(Cl)ccc2Cl)no1
O=C1CCC(=O)N1CCCCCc1nc(-c2ccccc2)no1
Cc1ccc(C(=O)c2nocc2C(=O)c2cccs2)cc1
COc1ccccc1NC(=O)CSc1nnc(-c2ccco2)o1
O=c1[nH]c(Nc2nc3ccccc3o2)nc2c1CCCC2
Cc1cc(C(F)(F)F)n2ncc(-c3ccc(F)cc3)c2n1
Cc1cc(C)n(CCO)c(=O)n1
CCCCCC(=O)N(O)C1CC(=O)N(c2ccccc2)C1=O (stereo unspecified)
COC(=O)c1ccc(C(=O)OC)c(NC(=O)CCC(=O)O)c1
Cc1ccc(C(=O)Nc2ccc(CC(=O)O)cc2)o1
O=C(Cn1cnc2c(nnn2Cc2ccccc2)c1=O)N1CCN(c2ccccc2)CC1
COc1ccc2c(c1OC)C(=O)N(c1ccc3c(c1)CCC3)C2=O
CCCCOc1ccc(Br)cc1/C(C)=N/NC1=NCCN1
COc1ccccc1NC(=S)NNC(=O)c1ccccc1
